First the molecules themselves.
B1: PhoQ; a variant is named by its letters at X, in order, P23837 (parent)
chain: MKKLLRLFFPLSLRVRFLLATAAVVLVLSLAYGMVALIGYSVSFDKTTFRLLRGESNLFYTLAKWENNKLHVELPENIDKQSPTMTLIYDENGQLLWAQRDVPWLMKMIQPDWLKSNGFHEIEADVNDTSLLLSGDHSIQQQLQEVREDDDDAEMTHSVAVNVYPATSRMPKLTIVVVDTIPVELKSSYMVWSWFIYVLSANLLLVIPLLWVAAWWSLRPIEALAKEVRELEEHNRELLNPATTRELTSLVRNLNRLLKSERERYDKYRTTLTDLTHSLKTPLXXLQXXLRSLRSEKMSVSDAEPVMLEQISRISQQIGYYLHRASMRGGTLLSRELHPVAPLLDNLTSALNKVYQRKGVNISLDISPEISFVGEQNDFVEVMGNVLDNACKYCLEFVEISARQTDEHLYIVVEDDGPGIPLSKREVIFDRGQRVDTLRPGQGVGLAVAREITEQYEGKIVAGESMLGGARMEVIFGRQHSAPKDE

Whole data set: some 140,000 sequences, median “enrichment ratio after two sorts for PhoP signalling” near 0, cut for the highest 2% near 11. This is one part of a sample in which the highest values are shown more often than they occur.

The variants in this test derive from B1. Description: enrichment ratio after two sorts for PhoP signalling (ratio (wild type AVST 3.29)); higher = more functional. To be noted: with PhoP (E. coli).
SFDP: the enrichment ratio is at most 0.25. Take VFVP: the enrichment ratio was at most 0.25.

For AQQI, the enrichment ratio came to 14.3. For ADQI, the enrichment ratio is at most 0.25. In the case of TEQY, the enrichment ratio came to 12.5. For WQIY the value was at most 0.25; for TEGY, 1.36. For AKQI, the enrichment ratio is at most 0.25. As to TEEN, the enrichment ratio came out at 3.06.

Take QEQY: the enrichment ratio was at most 0.25. Under TEYM stands at most 0.25; under AQIY, 24; under IQIY, at most 0.25. Under TEQN stands 34.8; under DNYP, at most 0.25. On to EFNV, for which the enrichment ratio is at most 0.25. For the variant FGIV, the enrichment ratio is 2.4. In the case of ALMP, the enrichment ratio was at most 0.25.

In the case of MHTV, the enrichment ratio was at most 0.25. In the case of FMAD, the enrichment ratio was at most 0.25. Consider GMNN, for which the enrichment ratio is at most 0.25. As to WNWL, the enrichment ratio was at most 0.25. In the case of SSSK, the enrichment ratio was at most 0.25. In the case of SGSI, the enrichment ratio came out at 15.9. On to STSI, for which the enrichment ratio amounted to 8.26. On to TVTG, for which the enrichment ratio was 15.3. For SRSI, the enrichment ratio is at most 0.25. On to SSSR, for which the enrichment ratio is at most 0.25.

Consider SGDH, for which the enrichment ratio is at most 0.25. Regarding SPTG, the enrichment ratio is at most 0.25. Take SSSI: the enrichment ratio is 15.2. Take SQSI: the enrichment ratio amounted to 16.7. KSTG: the enrichment ratio was at most 0.25. As to SGSK, the enrichment ratio is at most 0.25.

MQVF: the enrichment ratio turned out to be 1.6. In the case of KTET, the enrichment ratio is at most 0.25. For FTCL, the enrichment ratio worked out at 9.73. As for RLFE, the enrichment ratio is at most 0.25. In the case of YKMG, the enrichment ratio was at most 0.25. For LISD the value was at most 0.25; for SPSI, at most 0.25; for TVSI, 17.4. As for SESI, the enrichment ratio was 12.7.

With FSSI, the enrichment ratio came out at 0.692.

Regarding KSSI, the enrichment ratio was at most 0.25. On to VLSI, for which the enrichment ratio was at most 0.25.

SESR: the enrichment ratio was found to be 4.3. With LLSI, the enrichment ratio is at most 0.25.

With NVSI, the enrichment ratio was at most 0.25.

As to DDSI, the enrichment ratio is at most 0.25. With TLSI, the enrichment ratio was determined as 18.6. Under TSSI stands 19.5. With DSES, the enrichment ratio was at most 0.25.

NHHT: the enrichment ratio is at most 0.25.

With VGTA, the enrichment ratio was at most 0.25. Take EQHP: the enrichment ratio is at most 0.25. In the case of LVPM, the enrichment ratio was at most 0.25. In the case of QFFS, the enrichment ratio is at most 0.25. For TTNV, the enrichment ratio stood at 7.65. For PFAG, the enrichment ratio was at most 0.25. Under DGGW stands at most 0.25; under KLSI, at most 0.25; under SNSR, at most 0.25. Consider SISI, for which the enrichment ratio was 19.1. For SNSI, the enrichment ratio was found to be 12.4. As to WLSI, the enrichment ratio was at most 0.25. Turning to KYSI, the enrichment ratio was at most 0.25. Consider SLSI, for which the enrichment ratio was determined as 12.7. As for SNSK, the enrichment ratio was at most 0.25.

Turning to RISI, the enrichment ratio was at most 0.25. MVAF: the enrichment ratio was 8.08. Take VNTQ: the enrichment ratio was at most 0.25.

With FEKW, the enrichment ratio is at most 0.25. With RVKS, the enrichment ratio was at most 0.25. Turning to YPRG, the enrichment ratio was at most 0.25.

As to SCPI, the enrichment ratio stood at 15.2.

On to SCSK, for which the enrichment ratio was 14.3. For SCSR the value was 6.9. Consider SCPM, for which the enrichment ratio is 7.6.

Turning to SCGD, the enrichment ratio was at most 0.25. As to SCPA, the enrichment ratio was at most 0.25. For PQKP the value was at most 0.25; for RTKL, at most 0.25. Turning to YQFF, the enrichment ratio was at most 0.25. For PSPG, the enrichment ratio is at most 0.25.

For QCSN, the enrichment ratio was determined as 17.6.

As to QCWG, the enrichment ratio was 1.24. Under QCSK stands at most 0.25; under GCSN, 3.22; under QCSG, 32. Consider GCSG, for which the enrichment ratio was 6.35. Under YSWT stands at most 0.25; under VTWY, at most 0.25; under LKQC, at most 0.25. Under MYLH stands at most 0.25. YKYI: the enrichment ratio was at most 0.25.

In the case of TDCA, the enrichment ratio was 14.6. Under FDCA stands at most 0.25; under LTCQ, at most 0.25. Turning to FDCQ, the enrichment ratio was at most 0.25. As for TDCI, the enrichment ratio was at most 0.25.

With ADCS, the enrichment ratio was at most 0.25. Regarding TDCS, the enrichment ratio was found to be 11.3.

Consider KDCA, for which the enrichment ratio is at most 0.25.

As for TDCQ, the enrichment ratio was found to be 20.3.

For the variant ERGV, the enrichment ratio was at most 0.25. TKWP: the enrichment ratio is at most 0.25.

In the case of STMY, the enrichment ratio turned out to be 12.6. For the variant NGMY, the enrichment ratio is at most 0.25. In the case of RGMY, the enrichment ratio was at most 0.25. For ADMY, the enrichment ratio was determined as 0.253. Take PTMY: the enrichment ratio was at most 0.25.

On to HKMY, for which the enrichment ratio was at most 0.25. As to AGMY, the enrichment ratio turned out to be 20.

As for AIMY, the enrichment ratio is 6.62.

As for SWMY, the enrichment ratio was at most 0.25.

With TGMY, the enrichment ratio was found to be 12.7. As for KYMY, the enrichment ratio was at most 0.25. Take TKMY: the enrichment ratio was determined as 24. As for ICMS, the enrichment ratio came to 2.8. For the variant QRAT, the enrichment ratio is at most 0.25. As to FCCR, the enrichment ratio is at most 0.25. Consider DASH, for which the enrichment ratio was at most 0.25.

On to RNKS, for which the enrichment ratio is at most 0.25. Under NSMY stands at most 0.25; under YTMY, at most 0.25. In the case of ATMY, the enrichment ratio worked out at 7.37. With WIMY, the enrichment ratio was at most 0.25. For CTMY the value was 42.4. With AEMY, the enrichment ratio turned out to be 20.4. As for KSMY, the enrichment ratio is at most 0.25. With AEYE, the enrichment ratio was at most 0.25. As for NEMY, the enrichment ratio was at most 0.25. Regarding TGME, the enrichment ratio was at most 0.25. Take AEME: the enrichment ratio came out at 29.5. Consider TSMY, for which the enrichment ratio came out at 12.3. For the variant NYYK, the enrichment ratio was at most 0.25.

Regarding IYHP, the enrichment ratio was at most 0.25. Under HPGR stands at most 0.25.

As for EGAD, the enrichment ratio is at most 0.25. As for VQVR, the enrichment ratio was at most 0.25. As for KMTK, the enrichment ratio was at most 0.25. As to RCAP, the enrichment ratio is at most 0.25. In the case of FMFM, the enrichment ratio is at most 0.25. Under TCMC stands 24.2; under MEMC, 4.97. As for TEMC, the enrichment ratio amounted to 18.9. Under IEMC stands 12.9.

Turning to SRMC, the enrichment ratio is at most 0.25. Regarding VPMC, the enrichment ratio was at most 0.25. Take EEMC: the enrichment ratio is at most 0.25. VCMC: the enrichment ratio was determined as 1.73. As for VYMC, the enrichment ratio came out at 0.507. Take ITMC: the enrichment ratio is at most 0.25. Regarding TYMC, the enrichment ratio was at most 0.25. With VEMC, the enrichment ratio stood at 15.7.

With DVLN, the enrichment ratio is at most 0.25.

For IGSC, the enrichment ratio was at most 0.25.

Regarding SHAH, the enrichment ratio came to 5.87. In the case of VCLL, the enrichment ratio stood at 6.51. As to FKPV, the enrichment ratio is at most 0.25. Take KAMC: the enrichment ratio is at most 0.25. NEMC: the enrichment ratio is at most 0.25. Regarding SIMC, the enrichment ratio is 19.4.

In the case of SPMC, the enrichment ratio is at most 0.25. As for SLMC, the enrichment ratio came to 3.3.

Regarding SCMC, the enrichment ratio was 12.6. For QEMC, the enrichment ratio is at most 0.25. Turning to TAMC, the enrichment ratio was 14.6.

For the variant SEMC, the enrichment ratio was found to be 18. In the case of KYMC, the enrichment ratio is at most 0.25. For YAMC, the enrichment ratio is at most 0.25. In the case of SYMC, the enrichment ratio is at most 0.25. For the variant KIGP, the enrichment ratio is at most 0.25.

As for VITT, the enrichment ratio was at most 0.25.

TPNM: the enrichment ratio is at most 0.25. For YGCE, the enrichment ratio is at most 0.25. As for NYTT, the enrichment ratio was at most 0.25. For the variant FHLQ, the enrichment ratio is at most 0.25.

On to ESME, for which the enrichment ratio is at most 0.25. Consider VRRK, for which the enrichment ratio is at most 0.25. On to PKDY, for which the enrichment ratio is at most 0.25. For VMIQ the value was at most 0.25. With YFFH, the enrichment ratio is at most 0.25. Turning to WWTW, the enrichment ratio is at most 0.25. As for GPQA, the enrichment ratio was at most 0.25. Regarding SAMC, the enrichment ratio is 18.1. For the variant IIMC, the enrichment ratio was at most 0.25.

STMC: the enrichment ratio turned out to be 8.81. With EEMP, the enrichment ratio was at most 0.25. For QQNV the value was at most 0.25; for YMKP, at most 0.25; for TMQM, 12.8. Under KMQM stands at most 0.25; under NNQM, 30. Under NNCK stands at most 0.25; under LNQM, at most 0.25.

As to TWQM, the enrichment ratio was at most 0.25.

Take HAQM: the enrichment ratio is at most 0.25. Turning to MNQM, the enrichment ratio is at most 0.25. For TNQM, the enrichment ratio came to 14.3.

(Values after a collection of fitness landscapes (doi:10.1126/science.1257360).)
